# Bioassay records: PubChem, National Center for Advancing Translational Sciences (NCATS)
# An excerpt weighted towards active compounds, which were near 0.38% of everything screened.
# CBFb-RUNX1 inh – inhibitors of human CBF-beta and RUNX1 interaction; AID 1477; AlphaScreen CBFb-His/RUNX1-biotin binding, biochemical; 230,000 tested, under 10 active; Potency, µM (series often up to 59.8 µM), without a hit: at the top dose activity, negative = inhibition, actives largely listed as inhibitors; further: % of control where 0% means no effect
#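 CBFb-His/RUNX1-biotin, 30 nM each, preincubated 20 min RT; compound 15 min RT; Ni + streptavidin beads 50 ng each, 90 min RT; AlphaScreen read.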
# Eya2 phos inh – inhibitors of human Eya2 phosphatase activity | O00167 | recombinant Eya2, OMFP fluorescence dephosphorylation (OMFP is methylfluorescein phosphate) | Potency, µM (top dose mostly 76.9 µM), for inactives: at the top dose activity, negative = inhibition, hits mostly inhibitors | 330,000 compounds, 0.006% hits | AID 488837; further: potency means the concentration at half of the fitted maximal effect; on the % scale 0 is the no-effect control and ±100 the full control effect
# Target sequence (O00167 whole entry, looked up): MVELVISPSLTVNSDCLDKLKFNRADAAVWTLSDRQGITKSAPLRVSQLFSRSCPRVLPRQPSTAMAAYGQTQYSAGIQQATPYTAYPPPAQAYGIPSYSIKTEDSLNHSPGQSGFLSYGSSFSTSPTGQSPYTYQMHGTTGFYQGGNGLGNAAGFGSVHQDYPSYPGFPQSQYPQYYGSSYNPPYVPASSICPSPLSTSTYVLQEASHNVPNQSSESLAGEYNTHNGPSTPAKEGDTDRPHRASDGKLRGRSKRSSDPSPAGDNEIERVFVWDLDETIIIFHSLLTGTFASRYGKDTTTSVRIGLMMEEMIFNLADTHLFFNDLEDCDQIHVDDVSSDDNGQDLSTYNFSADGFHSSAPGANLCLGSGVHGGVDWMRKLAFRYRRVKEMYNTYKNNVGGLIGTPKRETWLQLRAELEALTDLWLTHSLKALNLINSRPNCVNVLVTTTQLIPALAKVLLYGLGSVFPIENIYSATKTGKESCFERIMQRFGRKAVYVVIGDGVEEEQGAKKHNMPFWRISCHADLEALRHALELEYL
#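 Eya2 protein (added as 0.2 uM solution) was preincubated with compound for 10 min at ambient temperature in 50 mM HEPES pH 7.5, 50 mM NaCl, 5 uM MgCl2, 0.05% BSA, 1 mM DTT. OMFP (added at 50 uM) then reacted 10 min; fluorescence read at 485/525 nm.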
# TR SRC2 fluor cs – counter-screen for TRb-SRC2 inhibitors: fluorescence interference | TRb/SRC2 Texas Red total fluorescence interference | Potency, µM (titrated, usually from 106 µM), inactives show top-dose fluorescence change, negative = quenching | 280,000 compounds, 0.29% hits; active means well fitted curve in either direction with a large enough effect; inconclusive means small, poorly fitted or top-dose-only effect; further: potency means the concentration at half of the fitted maximal effect; on the % scale 0 is the no-effect control and ±100 the full control effect
#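 Human TRβ ligand-binding domain (0.6 uM) and Texas Red SRC2 peptide (20 nM) in Tris buffer with 1 uM T3 and 5% DMSO were incubated with pinned compound for 5 hr at ambient temperature. Total fluorescence was computed as S + 2P (555/632 nm).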
# USP2a inh – USP2a (human) protease inhibition; USP2 core, Ub-CHOP2 coupled fluorogenic reporter, 485/531; 330,000 compounds, 0.01% hits; O75604; AID 463254; Potency, µM (titrated, usually from 38.3 µM), for the others: top-dose activity change, negative = inhibition, most hits filed as inhibitors;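 further: potency means the concentration at half of the fitted maximal effect; plate controls were DMSO wells for no effect and full inhibition by NEM control for full effect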
#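 Deubiquitinase activity read as fluorescence (485/531 nm) after Ub-CHOP2 cleavage activates the enterokinase reporter on its substrate; USP2 core 10nM, Ub-CHOP2 and substrate 25nM each, 30min compound preincubation then 60min RT; data normalized to NEM, curves fitted.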
# TRb-SRC2 inh – disrupts binding of human TR beta to SRC2. Potency, µM (top dose mostly 106 µM), for inactives: at the highest dose activity change, negative = inhibition, most hits filed as inhibitors. P10828. AID 1469. 280,000 compounds, 0.065% hits. TRbeta-SRC2 peptide binding, fluorescence polarization; receptor liganded with 1 µM T3;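 further: potency means the concentration at half of the fitted maximal effect; plate controls were bound peptide for no effect and peptide without receptor for full effect; nearly all actives have a fitted effect of over 50% in size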
#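 Polarization signal, normalized between peptide-alone and full complex controls, measured compound effects on T3-liganded human TRb LBD (0.6 uM) binding 20 nM Texas Red SRC2 peptide after 5 hr.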
# TSHR antagonist – blocks TSH signaling through the human TSH receptor | P16473 | TSHR-expressing cells, TSH-stimulated cAMP HTRF, 2 h; hits give low values | activity change, negative = inhibition, % at 11.5 µM | 330,000 compounds, 0.2% hits | AID 504810;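 active means activity change below a set negative limit, meaning inhibition stronger than a set level, cut at about -70% in these data; inconclusive means activity change between two set negative limits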; further: on the % scale 0 is the no-effect control and ±100 the full control effect
#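 Freshly harvested TSHR cells receive pin-tooled compound, then EC80 TSH at 4nM final. After 2 hours at 37 deg C, antibody in lysis buffer and cAMP-d2 are added; 30 minutes at ambient temperature precede the HTRF read.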
# Numbers without * were called inactive; ? = inconclusive; . = not tested or not shown; ! = a repeat was not active; [ ] = another dose, or the depositor's remark. Unless noted, the call rests on the fitted dose curve; in most records, active means well fitted curve in the direction sought with a large enough effect; inconclusive means small, poorly fitted or top-dose-only effect, or another doubt; inactive means no such curve, though single readings can be large; an effect the other way counts as inactive or inconclusive.
SMILES,CBFb-RUNX1 inh,Eya2 phos inh,TR SRC2 fluor cs,USP2a inh,TRb-SRC2 inh,TSHR antagonist
CCOc1ccc(/C=C/C(=O)c2cc(Br)ccc(=O)c2O)cc1,?,1%,-12%,-5%,-4%,?
Cc1ccc2c(CC(=O)N(Cc3ccc(Cl)cc3)Cc3ccco3)coc2c1,.,.,1.1µM*[quencher],.,-17%[53 µM],.
CCOC(=O)c1c(S(=O)(=O)NCC(=O)N2CCN(c3ccc(F)cc3)CC2)c(C)n(C)c1C,.,0%,.,5%,.,6
COc1ccc(NC(=S)N(C(C)C)C2CCN(C(C)C)CC2)cc1Cl,.,5%,.,3%,.,-81*
CC[n+]1c(/C=C/N(C)c2ccccc2)n(-c2ccccc2)c2ccc(-c3nc4ccccc4s3)cc21,15%,?,-4%,?,1%,-98*
C#C[C@]1(OC(C)=O)CCC2C3CCC4=CC(=O)CC[C@@H]4C3CC[C@@]21C (stereo not given in full),.,1%,.,1%,.,-88*
Cc1c(NC(=O)Nc2ccccc2Cl)c(=O)n(-c2ccccc2)n1C,0%,3%,-1%,0%,-9%,-80*
COc1ccc(-n2nc(C(=O)NCC(=O)Nc3cc(OC)c(OC)c(OC)c3)c3ccccc3c2=O)cc1OC,.,-18%,.,1%,.,-117*
CC(=O)N1c2ccc(S(=O)(=O)NCCC(=O)Nc3ccccc3C)cc2CC1C (stereo not given),.,-7%,.,1%,.,-133*
CN1/C(=C\C=C2/SC(=S)N(CC(=O)O)C2=O)C(C)(C)c2ccccc21,?,?,45µM*[fluorescent],?,?,-13
C[Si]1(C)O[Si](C)(C)O[Si](C)(C)O1,.,.,0%[201 µM],.,7%[201 µM],.
O=c1[nH]c(C2CCN(S(=O)(=O)c3ccccc3)CC2)nc2c1nnn2Cc1cccc(Cl)c1,.,-2%,.,-14%,.,1
CN(C)/C=C1\SC(=S)N(c2ccc(Br)cc2)C1=O,-25%,-13%,32µM*[fluorescent],3%,?,3
COc1ccccc1N1CCN(C(=O)c2cc(-c3ccc(C)c(F)c3)on2)CC1,.,.,-2%,.,2%,.
Cc1nnc(Sc2cc(NCCCO)c([N+](=O)[O-])c3nonc23)s1,-1%,7%,-4%,9%,2%,-86*
COc1ccccc1NC(=O)c1ccccc1NS(=O)(=O)c1cccs1,6%,-8%,-5%,0%,1%,2
Cc1cc2nc3ccc(=[N+](C)C)cc-3sc2cc1N,?,10%,45µM*[fluorescent],-2%,7.9µM*,-108*
COc1ccccc1CNS(=O)(=O)c1ccc(-n2cccn2)cc1,.,1%,.,2%,.,-111*
COc1ccc(Nc2ncnc3c2nc2n3CCCC2)cc1Cl,.,.,-11%,.,5%,.
O=[N+]([O-])c1ccc(O)cc1C(F)(F)F,.,.,1%[201 µM],.,-9%[201 µM],.
Cc1ccc(NC(=O)Cc2ccc(Cl)c(Cl)c2)cc1S(=O)(=O)N(C)C,17%,0%,-2%[53 µM],1%,5%[53 µM],-33
CCn1cc2nc(SCC(=O)Nc3ccc(OC)c(Cl)c3)n(Cc3ccc(OC)cc3)c(=O)c2n1,.,.,3.5µM*[quencher],.,?,.
Cc1cc(C)cc(OCC(=O)NCC2(N3CCOCC3)CCCCC2)c1,.,.,6%,.,-2%,.
COc1cc(OC)c(C2CC(=O)N3CN(c4ccccc4C)CSC3=C2C#N)cc1OC (stereo not given),-5%,15%,-1%,3%,1%,-9
Cc1ccc(NC(=O)CSc2nnc3c(n2)[nH]c2ccccc23)cc1,.,-12%,.,2%,.,1
SMILES,CBFb-RUNX1 inh,Eya2 phos inh,TR SRC2 fluor cs,USP2a inh,TRb-SRC2 inh,TSHR antagonist
Cc1ccc(-c2csc(N3N=C(c4ccccc4)/C(=C\c4ccc(N(C)C)cc4)C3=O)n2)cc1,-7%,-20%,40µM*[quencher],-2%,?,-1
Cc1ccc(CNC(=O)CCNC(=O)N2CCn3c2nc2ccccc23)cc1,.,11%,.,2%,.,-111*
CCCCCCCCCCCCCCCCCC(N)=O,.,.,-1%[201 µM],.,-1%[201 µM],.
Cc1ccc(-c2nc3cccnc3s2)cc1NC(=O)Cc1ccccc1,.,.,100µM*[quencher],.,-21%,.
CCc1ccc(/C(C)=N\Nc2ccc([N+](=O)[O-])cc2)cc1,11%,-1%,2%,-1%,-1%,-6
COc1cc(OC)c(-c2cc(C(=O)NCc3ccc(F)cc3)c3c(-c4ccccc4)[nH]nc3n2)cc1OC,.,.,3.5µM*[quencher],.,-27%,.
CC1=CC2C3CC(C=C3C)C2C1 (stereo not given),.,.,-5%[201 µM],.,1%[201 µM],.
O=C(O)c1cccc(-n2cccc2/C=C2/NC(=O)N(c3ccc(Cl)cc3)C2=O)c1,?,14%,18µM*[quencher],?,?,10
CC(C)(C)OC(=O)NCCc1nnc(SCc2ccccc2Cl)o1,7%,-1%,1%,0%,-5%,-8
O=[N+]([O-])c1ccc(N=Nc2ccc(O)cc2O)cc1,-12%,-10%,-16%,0%,9%,-74*
CC(NC(=O)Cn1ncc(Cl)c(Cl)c1=O)C12CC3CC(CC(C3)C1)C2 (stereo not given),3%,-9%,1%,0%,?,-100*
N#CC1=C(N)OC2=C(CN(Cc3ccccc3)C/C2=C\c2cccnc2)C1c1cccnc1 (stereo not given),2%,12%,?,1%,?,-4
COC(=O)[C@H](Cc1ccccc1)NC(=O)O[C@@H]1C(=O)c2cc(OC)ccc2O[C@H]1c1cccc(OC)c1,?,.,-1%,.,8%,.
O=S(=O)(Nc1ccc(-c2ccc(N3CCCCCC3)nn2)cc1)c1cccc(C(F)(F)F)c1,.,.,3162µM*[quencher],.,-10%,.
Cc1cc2c(s1)c1c(n2C)C(=O)N(Cc2ccccc2F)C1,.,-27%,.,-2%,.,0
O=C(NC1CCCCC1)c1sc(=S)n2c1[nH]c(=O)c1ccccc12,-4%,-9%,-16%,3%,10%,-83*
CC(C)C(=O)OCC(C)(C)C(O)C(C)C (stereo not given),.,.,2%[201 µM],.,2%[201 µM],.
Cc1cc(Cl)ccc1OCC(=O)N1CCC(c2nc3ccccc3o2)CC1,.,.,3%,.,-3%,.
Cc1ccc(F)cc1-c1ccc(C(=O)N=C(N)N)o1,15%,.,1%,.,-6%,.
OCCOCCOCCOCCOCCO,.,.,0%[201 µM],.,4%[201 µM],.
COC(=O)c1ccc(NC(=O)C(=O)NCCc2csc(-c3ccc(F)cc3)n2)cc1,.,.,0.0004µM*[quencher],.,-10%,.
Cc1cccc(CCNC(=O)CCc2c(C)nc3c(c(C)nn3-c3ccccc3)c2C)c1,.,.,-2%,.,-7%,.
CN(C)Cc1cc(CN(C)C)c(O)c(CN(C)C)c1,.,.,-3%[201 µM],.,5%[201 µM],.
